14 compounds from ChEMBL document CHEMBL1157539, “Thousands of chemical starting points for antimalarial lead identification” (Nature, 2010) can be followed below.

The term Inhibition denotes how much of the control response was suppressed. A low value points to little suppression.

In this assay the test system is HepG2. Nature of the assay: GSK_TCMDC: Percent inhibition of human HepG2 cell line. Test compounds present at 10uM. It counts as functional.
`Cl.O=C(N[C@@H](Cc1ccccc1)[C@H](O)CNC1CCCc2ccccc21)c1cc(C2CCCC2)cc(N2CCCC2=O)c1` (some centres undefined) came in with an Inhibition of 31%.
On to `O=C(Nc1ccc(F)cc1)NC1CCN(c2ccnc3ccccc23)C1.O=C(O)C(F)(F)F` (centres undefined), for which the Inhibition stood at 9%.
As for `CCOc1ccc2c(c1)N(C(=O)C=Cc1ccccc1)C(C)(C)c1ssc(=S)c1-2`, the figure is 3%; as for `CCOc1ccc(N(CC)S(=O)(=O)c2cc(Br)cc3c2N(C(=O)C2CC2)CC3)cc1`, 0%.
As for `CC(=O)N(C)C1CCN(Cc2ccc(-c3ccc(-c4nc5cc(F)ccc5[nH]4)s3)cc2)C1.O=C(O)C(F)(F)F` (centres undefined), the figure is 46%; as for `O=c1cc(NCCCNCc2ccccc2-c2ccccc2)[nH]c2ccccc12`, 0%.
As for `O=C(O)C(F)(F)F.Oc1ccc(CCNc2nc(NCCCOc3cccc(CN4CCCCC4)c3Cl)nc(N3CCNCC3)n2)cc1`, the figure is 26%; as for `N#Cc1c(N)nc(SCC(=O)Nc2cc(C(F)(F)F)ccc2Cl)c(C#N)c1-c1cccs1`, 23%; as for `Cl.N#CCc1ccc(Nc2nccc(Nc3ccc(Oc4ccccc4)cc3)n2)cc1`, 0%.
In turn, `COc1c(C2CCN(CCCCNC(=O)c3ccc(-c4ccc(Cl)cc4)c(O)c3)CC2)ccc2c1CCCC2` showed an Inhibition of 91%.
As for `Cl.N=C(N)NN=Cc1ccc2c(c1)Cc1ccccc1-2`, the figure is 72%; as for `CN(C)c1ccc(NC2=NC(N)=NC(C)(C)N2)cc1`, 0%.
The same measure for `Cc1cc(-c2ccc(Cl)cc2)c2c(N)c(C(=O)Nc3ccc(F)cc3)sc2n1`: 12%; for `CC(C)(C)c1cc(C(=O)N2CCN(c3nccnc3C#N)CC2)n(Cc2ccccc2)n1`: 0%.
